Rows were chosen to be rich in hits. Some 6.5% of all compounds tested hit in one or more screens of this group.
Lassa entry inh: blocks Lassa virus binding to or entry into cells | Lassa virus pseudotype entry inhibition, cell reporter | Potency, µM (top dose mostly 37.9 µM), inactives show top-dose activity change, negative = inhibition, usual class: inhibitors | 1.2% of 300,000 active | AID 540256; calls by dose curve; tested in HEK293 cells; also: potency is read from the fitted curve at half-maximal effect; nearly all actives have a fitted effect of over 50% in size
VACV mCherry inh: inhibitors of vaccinia virus infection (mCherry reporter signal); Vaccinia virus mCherry reporter infection, fluorescence; Potency, µM (doses to about 36.5 µM), for inactives: at the highest dose activity change, negative = inhibition, hits mostly inhibitors; 0.63% of 310,000 active; calls by dose curve; tested in A549 cells; also: potency is read from the fitted curve at half-maximal effect; nearly all actives have a fitted effect of over 35% in size
Vaccinia Venus: vaccinia inhibition (Venus reporter) | Vaccinia virus Venus reporter expression, fluorescence | 0.46% of 330,000 active | Potency, µM (doses to about 36.5 µM), for the others: at the top dose activity change, negative = inhibition, hits mostly inhibitors; calls by dose curve; tested in A549 cells; also: potency is read from the fitted curve at half-maximal effect; nearly all actives have a fitted effect of over 30% in size
MARV entry inh: Marburg virus entry inhibition. AID 540276. Marburg virus pseudotyped entry inhibition, cell reporter. 1.8% of 300,000 active. Potency, µM (doses to about 37.8 µM), inactives show at the highest dose activity change, negative = inhibition, most hits filed as inhibitors; calls by dose curve; tested in HEK293 cells; also: potency is read from the fitted curve at half-maximal effect
FMDV inh: foot and mouth disease virus antiviral activity. FMDV antiviral cell-based qHTS. Potency, µM (highest dose often 57.9 µM), for the others: top-dose activity change, negative = inhibition, actives largely listed as inhibitors. 1.2% of 410,000 active; calls by dose curve; tested in HEK293T cells; also: read-out not given here; potency is read from the fitted curve at half-maximal effect; nearly all actives have a fitted effect of over 45% in size
HCMV inh: human cytomegalovirus inhibition | activity change, negative = inhibition, % at 57.5 µM | 4.5% of 410,000 active | HFF cells, HCMV-luciferase reporter, 72 h; stronger effect = lower value; in the data active = activity change below about -60%; inconclusive = no clear call, values can overlap the other calls; inactive = above about -39%
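Inhibition of viral replication was scored as loss of reporter luminescence in HFFs infected with HCMV-luciferase (MOI 1 PFU/cell) for 72 h; compounds tested at 2 doses, normalized to buffer and Salinomycin controls.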
* marks the source's active call; other numbers are inactive results; i = inactive; ? = inconclusive; / = not tested or not shown; + = active, no number; ! = repeats disagree; [ ] = remark or other dose. % is scaled to controls: 0 for no effect and ±100 for the full control effect.

SMILES	Lassa entry inh	VACV mCherry inh	Vaccinia Venus	MARV entry inh	FMDV inh	HCMV inh
Nc1nc(N)c2cc([N+](=O)[O-])ccc2n1	4%	?	-26%	-2%	-12%	-14
COCC1CCN(C(=O)c2cc(COc3cccc4cnccc34)on2)CC1	-9%[46.1 µM]	-11%	-16%	-16%[46.1 µM]	?	+
CCc1ccc(NC(=O)C2CCN(c3ncnc4c3nc3n4CCCCC3)CC2)cc1	-30%[46.1 µM]	-4%	-9%	8%[46.1 µM]	?	-73*
CN=c1scc(C)n1/N=C/c1ccc2c(c1)OCO2	3.5µM*	/	-21%	?	-64%	18
Cc1ccc(CNC(=O)CN(c2ccc(Cl)cc2Cl)S(=O)(=O)c2ccccc2)cc1	-27%[46.1 µM]	-21%	-16%	?	1%	3
CC(NC(=O)Nc1ccc(Cl)c(Cl)c1)C(c1ccccc1)N1CCOCC1 (stereo not given)	?	/	/	?	-18%	-95*
COc1ccc2cc3c(N)nn(C(=O)c4cccc(F)c4)c3nc2c1	/	/	/	/	21%	-81*
CC(=O)Nc1nc(C)c(-c2csc(Nc3cccc([N+](=O)[O-])c3)n2)s1	?	5µM*	?	14µM*	-26%	-9
CCN1C(=O)Cc2cc(S(=O)(=O)N3CCOCC3)ccc21	2%	i	0%	12%[46.1 µM]	-24%	42
COc1cc2c(cc1[N+](=O)[O-])-c1ccccc1C2	18%[46.1 µM]	-1%	-2%	?	19%	-75*
CS(=O)(=O)c1ccccc1C(=O)Nc1ccccc1Cc1ccccc1	?	-12%	-24%	12%[46.1 µM]	4%	8
O=C(O)c1ccc(N/N=C/c2cc(Br)cs2)cc1	?	3%	8%	5µM*	-72%	-33
COc1ccc(C)cc1S(=O)(=O)N1CCN(C(=O)c2ncoc2-c2ccc(F)cc2)CC1	1%	0%	-12%	2%[46.1 µM]	?	-5
COc1ccccc1NC(=O)Cn1c(=O)oc2cc(S(=O)(=O)NCc3ccccc3)ccc21	/	-12%	-1%	-15%[46.1 µM]	12%	12
C=C(C)C(O)/C=C/C=C/c1ccccc1 (stereo not given)	/	/	/	2%[14.2 µM]	/	/
C=CCOC(=O)C1=C(C)OC(N)=C(C#N)[C@H]1c1ccoc1	/	/	/	6%	/	/
COc1ccc(C(=O)c2c(-c3cccc(C)c3)oc3ccc(N4CCOCC4)cc23)cn1	/	-5%	-11%	/	3%	-73*
CCOC(=O)CNC(=S)N(CCCN1CCCCCC1)Cc1cccs1	8%[46.1 µM]	i	-15%	?	-5%	-88*
COc1cc(C)c(CC/C(C)=C/C=C/C(C)=O)c(C)c1C	/	/	/	/	-21%	/
C/C(=N\NC(=O)C(C)n1nc(C)c([N+](=O)[O-])c1C)c1ccccc1O (stereo not given)	13µM*	?	?	9.2µM*	-14%	-101*
COc1ccc(S(=O)(=O)Cc2ccc(C(=O)NC3CCC(C)CC3)o2)cc1 (stereo not given)	?	i	-12%	?	-14%	-17
Cc1ccc(CNC(=O)c2cc3c(C)nc4ccccc4c3o2)cc1	/	-17%	-21%	/	13µM*	-70*
O=C(NCCc1nc2ccccc2n1CCCOc1ccccc1Cl)C1CCCCC1	/	-26%	?	/	/	/
CCOc1ccc(N(CC(=O)Nc2ccccc2OCC)S(=O)(=O)c2c(C)noc2C)cc1	/	/	/	/	-28%	-86*
CCOCCCn1cc(C(=O)c2cc(Br)ccc2O)cc(C#N)c1=O	?	-16%	18%	-27%[46.1 µM]	6%	12
SMILES	Lassa entry inh	VACV mCherry inh	Vaccinia Venus	MARV entry inh	FMDV inh	HCMV inh
Cc1cccc(N2C(=O)/C(=C/c3ccc(N4CCN(C)CC4)o3)C(=O)NC2=S)c1C	-12%	-10%	33%	-15%	-17%	-64*
Cc1cc(C(=O)CCl)c(C)n1-c1cccc([N+](=O)[O-])c1	?	i	-3%	10µM*	11µM*	-95*
O=C(CS(=O)c1ccc(F)cc1)Nc1ccccc1Cl (stereo not given)	-2%	-5%	-2%	24%[46.1 µM]	14%	-77*
CCc1cccc(CC)c1NC(=O)CN1CC(C)SC1=NC1CCCCC1 (stereo not given)	?	-11%	1%	?	-13%	-63*
CCCCN(C)CCCNC(=O)c1ccc2nc(N3CCCCC3)sc2c1	/	-19%	-11%	-6%[46.1 µM]	37%	-21
COc1ccc(/C=N/Nc2nnc(C)n2N)cc1OC(C)=O	?	22µM*	?	?	6%	17
C[C@@H]1Cc2c(O)c(O)cc(O)c2C(=O)O1	/	-4%	2%	/	-10%	/
CC(C)C(=O)NC(c1ccc(N(C)C)cc1)c1ccc2cccnc2c1O (stereo not given)	/	4µM*	?	/	/	/
O=C(C1CCN(c2ncnc3c2nc2n3CCCCC2)CC1)N1CCN(c2ccccc2)CC1	-5%[46.1 µM]	-1%	-13%	/	?	-38
COc1ccc(C2C3=C(CC(C)(C)CC3=O)Oc3ncn(Cc4ccco4)c(=N)c32)cc1 (stereo not given)	?	/	/	?	28µM*	9
O=C(CN1C(=O)/C(=C/c2ccccc2)Sc2ccccc21)NCCCN1CCOCC1	/	/	/	/	-11%	-62*
CCOC(=O)Cc1csc(NC(=O)CS(=O)(=O)Cc2ccccc2)n1	4%	-7%	-8%	-22%	-21%	10
O=C(NCc1ccccc1)c1nc2ccccc2nc1-c1ccc(F)cc1	/	/	/	/	/	18
CC(C)CCNC(=O)Nc1ccc2c(c1)N(Cc1ccccc1)C(=O)c1ccccc1S2	?	-10%	-24%	?	-19%	-20
O=C(C[n+]1cc(-c2ccc(Cl)cc2)n2c1CCC2)Nc1nc(-c2ccc(F)cc2)cs1	/	/	/	9%	-7%	-63*
CCCN(CCC)[C@H]1CCc2ccc(O)cc2C1	/	/	/	-15%	/	/
COc1ccc(NS(=O)(=O)c2cccc(NC(=O)CCC(=O)c3ccc(Cl)cc3)c2)cc1	?	-22%	-7%	?	?	-83*
O=C1C(NS(=O)(=O)c2ccc(Br)cc2)=C(N2CCCCC2)C(=O)c2ccccc21	/	/	/	/	-8%	6
O=C(N/N=C/c1sc(N2CCOCC2)nc1-c1ccccc1)c1cccc(S(=O)(=O)N2CCOCC2)c1	/	/	/	/	-20%	-100*
Nn1c(SCc2ccccc2)nc2c(cnn2-c2ccccc2)c1=O	/	/	/	/	22%	29
CC(=O)Nc1cccc(C(=O)/C=C/c2ccc(Br)cc2)c1	?	22µM*	11µM*	15µM*	25µM*	-71*
